# Source: the supplement of paper PMC10849652
# Targets with a hit are over-represented here; the source holds about 7,900 in all. About 0.6% of all pairs of compound and target were hits. Values without a mark were called inactive.
# How the values were obtained:
# Test in all cases: log2 fold change, soluble protein after heating vs DMSO (PISA); higher = thermal stabilisation; K562 cells, 10 uM, 30 min; active = over 0.2 and 3.5 SD of the protein, either way, in both replicates (recomputed)
# [1] = compound: COC1=CC=C(C=C1)CN2C=CC3=C2C=C(C=C3)C(=O)NO
# Method in brief: (§1)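 Soluble protein was quantified by TMTpro 16plex LC-MS/MS after channel sums were equalised. It was obtained as the supernatant after 21,000xg for 90 min from pooled aliquots of K562 cells (2×10^6 cells/mL, 10 μM compound, 30 min) heated for 3 min across 48°C-58°C and extracted in PBS with 0.5% NP-40 at 4°C. Thermal stability values are relative to control samples and come from duplicates. They are given as log2 fold changes.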
# [2] = compound: CON(C)C(=O)N1N=C(c2cc(F)ccc2F)S[C@@]1(CCCN)c1ccccc1 [filanesib]
# Method in brief: as §1
# [3] = compound: CO[C@H]1C[C@@H]2CC[C@@H](C)[C@@](O)(O2)C(=O)C(=O)N2CCCC[C@H]2C(=O)O[C@H]([C@H](C)C[C@@H]2CC[C@H](n3cnnn3)[C@H](OC)C2)CC(=O)[C@H](C)/C=C(\C)[C@@H](O)[C@@H](OC)C(=O)[C@H](C)C[C@H](C)/C=C/C=C/C=C/1C [zotarolimus]
# Method in brief: as §1
# [4] = compound: COc1cc(C(=O)O)ccc1NC(=O)[C@@H]1N[C@@H](CC(C)(C)C)[C@](C#N)(c2ccc(Cl)cc2F)[C@H]1c1cccc(Cl)c1F [idasanutlin]
# Method in brief: as §1
# [5] = compound: COc1cc(Nc2ncc3c(n2)-c2ccc(Cl)cc2C(c2c(F)cccc2OC)=NC3)ccc1C(=O)O [alisertib]
# Method in brief: as §1
# [6] = compound: COc1cc2nc(-c3cc(F)ccc3O)nc(N[C@@H]3CNC[C@H]3C(C)(C)O)c2cc1OC
# Method in brief: as §1
# [7] = compound: COc1cc2ncnc(Nc3ccc(F)c(Cl)c3)c2cc1OCCCN1CCOCC1 [gefitinib]
# Method in brief: as §1
# [8] = compound: COc1cccc2cc(-c3nc([C@H]4CC[C@H](C(=O)O)CC4)n4ncnc(N)c34)[nH]c12
# Method in brief: as §1
# [9] = compound: CS(=O)(=O)CCNCc1ccc(-c2ccc3ncnc(Nc4ccc(OCc5cccc(F)c5)c(Cl)c4)c3c2)o1 [lapatinib]
# Method in brief: as §1
# [10] = compound: CS(=O)(=O)N1CCN(Cc2cc3nc(-c4cccc5[nH]ncc45)nc(N4CCOCC4)c3s2)CC1 [pictilisib]
# Method in brief: as §1
# [11] = compound: CS(=O)(=O)c1ccc(-c2cnc(N)c(C(=O)Nc3ccccc3)n2)cc1
# Method in brief: as §1
# [12] = compound: C[C@@H](Oc1cc(-c2cnn(C3CCNCC3)c2)cnc1N)c1c(Cl)ccc(F)c1Cl [crizotinib]
# Method in brief: as §1
# [13] = compound: C[C@@H]1COCCN1C2=NC(=NC(=C2)C3(CC3)S(=O)(=O)C)C4=C5C=CNC5=CC=C4
# Method in brief: as §1
# [14] = compound: C[C@H](C1=CC=C(C=C1)C(=O)NC2=C3C=CNC3=NC=C2)N
# Method in brief: as §1
# [15] = compound: C[C@H](Nc1ncnc2nc[nH]c12)c1cc2cccc(Cl)c2c(=O)n1-c1ccccc1 [duvelisib]
# Method in brief: as §1
# [16] = compound: Cc1cc(Nc2cc(CN3CCOCC3)c3nc(C)c(Cc4ccc(Cl)cc4F)n3n2)n[nH]1 [gandotinib]
# Method in brief: as §1
# [17] = compound: Cc1cc(Nc2cc(N3CCN(C)CC3)nc(Sc3ccc(NC(=O)C4CC4)cc3)n2)n[nH]1 [tozasertib]
# Method in brief: as §1
# [18] = compound: Cc1cc(SCc2sc(-c3ccc(C(F)(F)F)cc3)nc2C)ccc1OCC(=O)O
# Method in brief: as §1
# [19] = compound: Cc1ccc(-n2nc(C(C)(C)C)cc2NC(=O)Nc2ccc(OCCN3CCOCC3)c3ccccc23)cc1 [doramapimod]
# Method in brief: as §1
# [20] = compound: Cc1ccc(C(=O)N(CCCN)[C@@H](c2nc3cc(Cl)ccc3c(=O)n2Cc2ccccc2)C(C)C)cc1 [ispinesib]
# Method in brief: as §1
# UniProt Q9NQZ5, sequence (Q9NQZ5 whole entry, looked up): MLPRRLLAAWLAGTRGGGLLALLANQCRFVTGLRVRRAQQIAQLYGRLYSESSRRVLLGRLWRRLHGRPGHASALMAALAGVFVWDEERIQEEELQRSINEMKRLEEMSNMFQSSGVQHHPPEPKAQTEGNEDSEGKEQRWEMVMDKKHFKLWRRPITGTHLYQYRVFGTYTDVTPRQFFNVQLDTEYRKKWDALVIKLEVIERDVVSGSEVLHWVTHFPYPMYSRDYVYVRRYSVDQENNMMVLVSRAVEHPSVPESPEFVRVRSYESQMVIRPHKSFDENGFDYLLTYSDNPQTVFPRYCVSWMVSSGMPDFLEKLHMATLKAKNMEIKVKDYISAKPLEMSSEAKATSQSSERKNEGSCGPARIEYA
# UniProt Q6YHU6, sequence (Q6YHU6 whole entry, looked up): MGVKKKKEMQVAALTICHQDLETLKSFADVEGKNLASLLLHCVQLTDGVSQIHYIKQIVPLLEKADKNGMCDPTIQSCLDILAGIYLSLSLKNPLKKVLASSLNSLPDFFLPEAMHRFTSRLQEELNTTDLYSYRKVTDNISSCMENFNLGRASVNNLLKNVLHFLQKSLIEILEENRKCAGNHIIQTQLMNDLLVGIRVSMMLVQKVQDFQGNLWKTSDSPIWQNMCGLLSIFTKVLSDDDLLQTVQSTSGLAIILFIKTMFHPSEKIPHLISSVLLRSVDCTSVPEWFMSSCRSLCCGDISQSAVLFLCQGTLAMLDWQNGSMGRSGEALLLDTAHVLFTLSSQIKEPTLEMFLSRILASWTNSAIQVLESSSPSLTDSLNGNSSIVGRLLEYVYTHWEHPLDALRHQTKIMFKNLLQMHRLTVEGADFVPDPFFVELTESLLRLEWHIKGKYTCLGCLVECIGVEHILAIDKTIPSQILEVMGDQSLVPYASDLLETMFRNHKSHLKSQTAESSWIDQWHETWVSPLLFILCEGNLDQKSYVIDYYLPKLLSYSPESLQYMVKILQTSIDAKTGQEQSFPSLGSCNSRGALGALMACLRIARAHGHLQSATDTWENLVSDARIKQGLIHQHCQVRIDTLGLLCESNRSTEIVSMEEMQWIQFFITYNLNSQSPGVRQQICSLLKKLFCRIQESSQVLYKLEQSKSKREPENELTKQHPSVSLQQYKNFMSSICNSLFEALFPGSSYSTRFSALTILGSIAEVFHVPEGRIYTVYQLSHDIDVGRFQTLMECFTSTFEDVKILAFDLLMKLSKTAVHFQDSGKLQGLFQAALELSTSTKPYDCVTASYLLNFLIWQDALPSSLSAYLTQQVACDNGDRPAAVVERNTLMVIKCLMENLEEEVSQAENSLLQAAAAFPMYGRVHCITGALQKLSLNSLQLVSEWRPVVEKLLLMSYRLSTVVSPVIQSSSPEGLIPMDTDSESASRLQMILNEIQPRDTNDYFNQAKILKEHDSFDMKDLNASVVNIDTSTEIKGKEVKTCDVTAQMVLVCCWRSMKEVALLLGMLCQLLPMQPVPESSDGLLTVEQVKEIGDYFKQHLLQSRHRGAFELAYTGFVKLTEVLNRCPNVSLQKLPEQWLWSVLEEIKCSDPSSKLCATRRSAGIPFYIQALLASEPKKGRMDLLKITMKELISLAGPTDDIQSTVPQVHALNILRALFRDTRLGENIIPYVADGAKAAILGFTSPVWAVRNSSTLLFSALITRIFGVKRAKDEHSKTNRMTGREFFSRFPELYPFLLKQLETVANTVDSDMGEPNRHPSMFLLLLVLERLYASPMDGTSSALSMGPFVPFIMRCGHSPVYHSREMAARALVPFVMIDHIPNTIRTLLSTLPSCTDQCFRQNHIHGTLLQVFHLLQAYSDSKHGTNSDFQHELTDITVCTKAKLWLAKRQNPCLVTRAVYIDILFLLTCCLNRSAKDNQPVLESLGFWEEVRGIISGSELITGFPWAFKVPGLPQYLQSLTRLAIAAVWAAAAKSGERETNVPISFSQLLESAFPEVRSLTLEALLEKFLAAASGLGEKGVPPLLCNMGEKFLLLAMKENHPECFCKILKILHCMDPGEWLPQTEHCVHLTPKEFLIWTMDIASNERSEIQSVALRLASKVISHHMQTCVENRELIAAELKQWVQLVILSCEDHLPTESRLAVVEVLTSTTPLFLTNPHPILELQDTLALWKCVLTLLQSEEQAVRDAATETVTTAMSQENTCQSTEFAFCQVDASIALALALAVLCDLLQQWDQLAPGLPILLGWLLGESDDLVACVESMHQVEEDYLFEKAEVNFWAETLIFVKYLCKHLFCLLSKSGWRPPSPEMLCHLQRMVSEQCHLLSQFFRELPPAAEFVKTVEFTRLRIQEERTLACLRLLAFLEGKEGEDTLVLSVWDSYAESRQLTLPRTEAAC
# UniProt Q4KMP7, sequence (Q4KMP7 whole entry, looked up): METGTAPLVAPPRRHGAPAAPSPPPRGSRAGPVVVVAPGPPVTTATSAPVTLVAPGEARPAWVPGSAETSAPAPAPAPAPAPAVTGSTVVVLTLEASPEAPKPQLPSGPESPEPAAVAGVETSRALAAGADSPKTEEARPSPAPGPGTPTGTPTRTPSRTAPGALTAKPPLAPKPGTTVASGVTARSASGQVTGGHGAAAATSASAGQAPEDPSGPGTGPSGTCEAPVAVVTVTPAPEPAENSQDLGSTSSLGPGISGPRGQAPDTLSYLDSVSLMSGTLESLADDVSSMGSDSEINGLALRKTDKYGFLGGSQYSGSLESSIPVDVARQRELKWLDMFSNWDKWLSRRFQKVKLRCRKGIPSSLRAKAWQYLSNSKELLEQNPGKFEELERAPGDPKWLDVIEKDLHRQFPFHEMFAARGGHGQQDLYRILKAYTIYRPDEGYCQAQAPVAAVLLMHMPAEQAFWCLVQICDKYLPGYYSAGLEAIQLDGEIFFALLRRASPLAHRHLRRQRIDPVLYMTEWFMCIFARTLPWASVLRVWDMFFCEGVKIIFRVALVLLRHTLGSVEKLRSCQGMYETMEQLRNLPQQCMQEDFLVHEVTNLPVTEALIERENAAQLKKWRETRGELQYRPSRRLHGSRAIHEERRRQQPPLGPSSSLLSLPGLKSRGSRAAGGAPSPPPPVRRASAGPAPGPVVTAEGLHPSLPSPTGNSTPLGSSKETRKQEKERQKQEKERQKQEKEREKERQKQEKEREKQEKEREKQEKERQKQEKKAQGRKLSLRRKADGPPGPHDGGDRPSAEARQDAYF
# UniProt Q9Y5X3, sequence (Q9Y5X3 whole entry, looked up): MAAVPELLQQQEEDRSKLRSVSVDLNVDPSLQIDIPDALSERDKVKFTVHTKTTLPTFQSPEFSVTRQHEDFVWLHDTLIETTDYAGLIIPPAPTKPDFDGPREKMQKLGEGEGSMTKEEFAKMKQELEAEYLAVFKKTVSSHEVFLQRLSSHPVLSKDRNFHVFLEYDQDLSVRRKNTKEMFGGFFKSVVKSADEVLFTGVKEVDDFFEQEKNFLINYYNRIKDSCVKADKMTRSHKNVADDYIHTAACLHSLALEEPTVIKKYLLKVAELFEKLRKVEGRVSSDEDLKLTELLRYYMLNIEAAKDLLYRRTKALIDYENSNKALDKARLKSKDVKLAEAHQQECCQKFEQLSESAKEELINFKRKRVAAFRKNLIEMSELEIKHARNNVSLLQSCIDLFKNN
# UniProt Q99523, sequence (Q99523 whole entry, looked up): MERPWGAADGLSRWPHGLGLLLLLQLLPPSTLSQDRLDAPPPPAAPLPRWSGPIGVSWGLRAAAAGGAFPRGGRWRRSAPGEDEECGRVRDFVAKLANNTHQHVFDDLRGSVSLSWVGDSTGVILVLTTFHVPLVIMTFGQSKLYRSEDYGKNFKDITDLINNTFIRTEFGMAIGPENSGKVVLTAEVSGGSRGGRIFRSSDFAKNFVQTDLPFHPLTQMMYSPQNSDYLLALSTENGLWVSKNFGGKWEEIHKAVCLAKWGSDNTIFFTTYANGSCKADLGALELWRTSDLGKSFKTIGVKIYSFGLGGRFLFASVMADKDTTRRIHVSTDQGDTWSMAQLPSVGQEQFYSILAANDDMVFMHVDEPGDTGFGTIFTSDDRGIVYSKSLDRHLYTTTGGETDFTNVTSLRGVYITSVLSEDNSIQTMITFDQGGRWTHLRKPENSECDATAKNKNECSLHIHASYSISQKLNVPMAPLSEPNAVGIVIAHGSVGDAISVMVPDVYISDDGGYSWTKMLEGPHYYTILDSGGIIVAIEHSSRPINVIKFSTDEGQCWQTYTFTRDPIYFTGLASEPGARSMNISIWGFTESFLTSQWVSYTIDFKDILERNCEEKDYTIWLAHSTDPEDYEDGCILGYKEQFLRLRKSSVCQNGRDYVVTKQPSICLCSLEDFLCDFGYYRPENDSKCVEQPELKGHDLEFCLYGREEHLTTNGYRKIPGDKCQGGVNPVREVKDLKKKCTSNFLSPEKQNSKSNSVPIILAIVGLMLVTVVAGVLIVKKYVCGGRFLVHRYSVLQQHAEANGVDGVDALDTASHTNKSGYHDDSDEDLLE
# UniProt Q15582, sequence (Q15582 whole entry, looked up): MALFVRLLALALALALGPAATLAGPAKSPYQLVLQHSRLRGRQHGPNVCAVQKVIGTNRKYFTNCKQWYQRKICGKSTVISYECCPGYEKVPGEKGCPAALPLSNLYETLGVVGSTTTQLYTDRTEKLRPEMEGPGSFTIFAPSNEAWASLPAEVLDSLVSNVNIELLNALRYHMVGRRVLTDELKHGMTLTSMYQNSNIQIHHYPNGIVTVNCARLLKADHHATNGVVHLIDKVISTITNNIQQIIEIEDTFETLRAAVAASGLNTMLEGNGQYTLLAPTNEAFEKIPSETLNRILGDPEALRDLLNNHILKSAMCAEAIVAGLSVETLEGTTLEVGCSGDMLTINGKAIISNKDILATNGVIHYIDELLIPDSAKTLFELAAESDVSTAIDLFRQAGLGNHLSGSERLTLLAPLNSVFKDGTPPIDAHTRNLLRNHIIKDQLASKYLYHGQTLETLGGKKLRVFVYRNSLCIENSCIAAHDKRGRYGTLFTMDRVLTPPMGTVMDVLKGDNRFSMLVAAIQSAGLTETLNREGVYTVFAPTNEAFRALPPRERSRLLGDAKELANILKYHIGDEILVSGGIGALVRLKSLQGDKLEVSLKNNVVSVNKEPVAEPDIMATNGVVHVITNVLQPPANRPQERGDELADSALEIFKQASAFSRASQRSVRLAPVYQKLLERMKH
Target,log2 fold change [1],log2 fold change [2],log2 fold change [3],log2 fold change [4],log2 fold change [5],log2 fold change [6],log2 fold change [7],log2 fold change [8],log2 fold change [9],log2 fold change [10],log2 fold change [11],log2 fold change [12],log2 fold change [13],log2 fold change [14],log2 fold change [15],log2 fold change [16],log2 fold change [17],log2 fold change [18],log2 fold change [19],log2 fold change [20]
SRRM2 (UniProt Q9UQ35),0.018,0.097,0.05,0.166,-0.121,-0.293,0.018,0.028,0.01,0.117,-0.048,-0.246,0.021,-0.255,-0.044,-0.13,0.013,0.012,0.044,-0.131
TCOF1 isoform 4 (UniProt Q13428),0.002,0.028,-0.011,0.092,-0.061,-0.051,-0.01,-0.002,0.017,0.028,-0.008,-0.053,0.021,-0.016,-0.029,0.042,0.002,-0.047,0.013,-0.01
TBC1D10B (UniProt Q4KMP7),-0.001,0.062,0.011,0.032,-0.088,-0.088,0.008,-0.042,0.041,-0.002,0.012,-0.04,0.013,-0.153,0,0.046,-0.022,0.092,0.021,0.083
THADA (UniProt Q6YHU6),0.019,-0.18,-0.008,-0.081,-0.022,-0.03,-0.031,0.014,0.012,-0.014,0.01,-0.168,0.05,0.018,0.046,-0.239 (active),-0.052,0.083,0.001,-0.133
SNX5 (UniProt Q9Y5X3),-0.06,-0.172,0.015,-0.015,-0.012,-0.066,-0.136,0.008,0.01,-0.085,-0.075,-0.32 (active),0.022,-0.014,-0.145,-0.138,-0.071,0.036,-0.019,-0.236
STEAP3 isoform 2 (UniProt Q658P3),-0.028,-0.014,-0.06,-0.11,-0.028,0.035,-0.01,0.025,0.013,0.227 (active),0.065,-0.003,0.022,-0.013,0.054,-0.032,-0.006,0.012,0.003,-0.159
STX17 (UniProt P56962),0.023,0.013,0.046,-0.027,-0.12,-0.081,0.027,-0.001,0.039,0.093,0.197,-0.27,0.025,-0.171,-0.156,-0.026,-0.031,0.001,0.031,-0.246
SLC25A39 (UniProt Q9BZJ4),-0.069,-0.255,0.073,-0.115,0.123,-0.49,-0.344,0.224,-0.044,-0.072,-0.029,-0.025,0.14,-0.165,0.044,0.075,0.269,-0.08,-0.079,-0.523
TGFBI (UniProt Q15582),0.063,-0.054,-0.892 (active),0.084,-0.012,-0.003,-0.029,0.15,0.018,-0.083,-0.021,-0.047,0.215,0.181,0.067,-0.451,0.031,0.043,-0.182,-0.159
STRN (UniProt O43815),-0.002,-0.002,0.052,-0.018,-0.083,-0.003,0.02,0.017,0.015,0.006,0.016,0.068,-0.004,-0.125,0.046,-0.048,0.048,0.076,-0.018,0.198
STARD9 (UniProt Q9P2P6),-0.037,-0.028,0.098,-0.035,0.096,0.058,-0.132,-0.185,0.154,0.008,0.144,0.141,0.012,0.049,-0.06,0.04,0.013,0.028,0.074,-0.146
TAX1BP1 (UniProt Q86VP1),-0.03,-0.043,-0.009,0.069,0.007,-0.052,0.001,0.033,-0.012,0.044,-0.001,-0.009,-0.058,0.042,0.168,0.156,0.152,0.069,0.062,-0.067
SPG11 (UniProt Q96JI7),-0.232,0.158,-0.415,-0.118,0.388,0.14,-0.032,0.331,-0.167,0.401,0,0.058,-0.282,0.619,-0.397,0.173,-0.255,0,-0.01,-0.328
STARD7 (UniProt Q9NQZ5),0.006,-0.094,0.006,-0.063,0.027,-0.171,-0.035,0.031,0.003,0.01,0.023,-0.051,0.045,-0.114,0.034,-0.168,-0.024,0.023,0.021,-0.01
SNX2 (UniProt O60749),0.011,-0.156,0.037,0,0.013,-0.101,-0.105,0.029,0.001,-0.104,-0.034,-0.223,0.006,-0.039,-0.107,-0.216,-0.102,0.041,-0.014,-0.184
SORT1 (UniProt Q99523),0.058,-0.066,0.002,0.008,-0.016,-0.032,0.028,0.056,0.022,0.003,0.007,-0.742 (active),-0.019,-0.051,0.023,-0.069,-0.001,-0.066,-0.042,-0.032
